Test systems include SK-MEL-2 melanoma; SN12C renal; UO-31 renal; TK-10 renal; ACHN renal; CAKI-1 renal; A498 renal; MOLT-4 leukemia; EKVX NSCLC; CCRF-CEM leukemia.
What all share (experiment): NCI-60 one-dose screen, 48 h (100 = growth as untreated, 0 = no growth, -100 = all killed)
Common to all, as to conditions: 10 µM unless noted

About 83,000 compounds went through this panel and 20% of them were active in at least one assay; those are over-represented in the sample as a whole.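 The test compound was applied at a single concentration to cells in 96-well plates for 48 hours, and percent growth was recorded.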 Values without a mark were called inactive. Calls of active or inactive are those of the source. How the source made its calls: active means growth percent below 10; inactive means the rest.

For the molecule `N=C(N)c1ccc(-c2ccc(-c3cccs3)s2)cc1F`, the growth in the assay on SK-MEL-2 melanoma is -80.2% (active); in the assay with SN12C renal it was -65.3% (active); in the assay on UO-31 renal it was -89.7% (active); in the assay with TK-10 renal, -94.3% (active); in the assay on ACHN renal it was -84.5% (active); in the assay on CAKI-1 renal, -72.6% (active). The growth in the assay on A498 renal was -92.7% (active); in the assay on MOLT-4 leukemia, -55.5% (active).
For `O=C(Nc1cccc(-n2ccc3c(NC(=O)c4ccccc4)nccc32)c1)c1ccc(Cl)c(Cl)c1`, the growth is -33.3% (active) in the assay with EKVX NSCLC; -83.8% (active) in the assay with SN12C renal; -78.1% (active) in the assay with UO-31 renal; -75.9% (active) with ACHN renal; -71.7% (active) in the assay on CAKI-1 renal; -2.71% (active) in the assay with A498 renal. Besides, the growth in the assay on CCRF-CEM leukemia is -41.6% (active).
Consider `FC(F)(F)c1cc(-c2nnc3n2N=C(Cl)CS3)cc(C(F)(F)F)c1`, for which the growth is 123% in the assay with SK-MEL-2 melanoma; 82.1% in the assay with SN12C renal; 97.9% with UO-31 renal; 118% in the assay on TK-10 renal; 110% in the assay with ACHN renal; 108% in the assay on A498 renal. Also, the growth with CCRF-CEM leukemia was 20.5%; in the assay with MOLT-4 leukemia, -17.6% (active).
In the case of `COc1ccc(-c2cc(-c3cc4ccccc4oc3=O)n(-c3ccccc3)n2)cc1`, the growth with EKVX NSCLC is 67.5%; in the assay with SN12C renal it was 67%; with TK-10 renal, 141%; in the assay on ACHN renal, 73.2%; with CAKI-1 renal, 97.1%; in the assay on A498 renal it was 91.3%. For the same molecule, in the assay on CCRF-CEM leukemia, the growth was 94.5%.
As to `CCN(CC)CCCCCCCCNc1c2ccc(Cl)cc2nc2ccc(OC)cc12`, the growth was -12.2% (active) with EKVX NSCLC; -19.7% (active) with SN12C renal; -56.2% (active) with UO-31 renal; -58% (active) in the assay on ACHN renal; -1.58% (active) in the assay with CAKI-1 renal; -92.5% (active) with A498 renal. Besides, the growth was -26.5% (active) with CCRF-CEM leukemia and -45.8% (active) in the assay with MOLT-4 leukemia.
Take `CC(C)(C)c1cc(C[P+](c2ccccc2)(c2ccccc2)c2ccccc2)cc(C(C)(C)C)c1O`: the growth in the assay with SK-MEL-2 melanoma was -39.9% (active); in the assay with SN12C renal, 12.2%; in the assay with UO-31 renal, -11.4% (active); in the assay with TK-10 renal, -3.05% (active); in the assay with ACHN renal it was -10.8% (active); in the assay with CAKI-1 renal, -2.21% (active). In addition, the growth in the assay on A498 renal was -17.1% (active); with MOLT-4 leukemia, -7.18% (active).
`C[N+](C)(C)CCCCCCCCCC[N+](C)(C)C`: the growth in the assay on EKVX NSCLC is 96.3%; in the assay on SN12C renal it was 85.9%; in the assay with UO-31 renal, 96.1%; with ACHN renal, 112%; in the assay with CAKI-1 renal it was 104%; with A498 renal it was 123%. The growth was 72.4% in the assay on CCRF-CEM leukemia and 99.4% in the assay on MOLT-4 leukemia.
With `COc1ccc(/C=N/NC(N)=S)c(OC)n1`, the growth in the assay on SK-MEL-2 melanoma is 94%; in the assay on SN12C renal, 98.5%; in the assay on UO-31 renal, 95.2%; in the assay on TK-10 renal, 112%; in the assay with ACHN renal, 100%; in the assay with CAKI-1 renal it was 113%. Also, the growth with A498 renal is 99.1%; with MOLT-4 leukemia, 90.8%.
For the molecule `ClCCn1cnc2c(SCc3ccccc3Cl)ncnc21`, the growth with EKVX NSCLC was 66.8%; with SN12C renal it was 44.8%; in the assay with TK-10 renal, 34.4%; with ACHN renal, 38.4%; in the assay on CAKI-1 renal, 47.6%; in the assay on A498 renal, 39%. Also, the figures for the growth with CCRF-CEM leukemia and in the assay with MOLT-4 leukemia were 24.2% and -28% (active), respectively.
For the molecule `Cc1cc(Nc2c3ccccc3nc3ccccc23)ccc1NS(C)(=O)=O`, the growth in the assay on SK-MEL-2 melanoma was 40.7%; with SN12C renal, 39.6%; with UO-31 renal it was 22.7%; in the assay on TK-10 renal it was 56%; in the assay with ACHN renal, 9.04% (active); in the assay with A498 renal, 24.2%. Moreover, the growth in the assay with MOLT-4 leukemia was 2.33% (active).
With `CCCCCc1c(C)[nH]c(/C=C2\N=C(c3ccc[nH]3)C=C2Oc2ccc(OC)cc2)c1C`, the growth was -74.4% [100 µM] (active) with SK-MEL-2 melanoma; -88.6% [100 µM] (active) in the assay on SN12C renal; -75.7% [100 µM] (active) in the assay on UO-31 renal; -60.2% [100 µM] (active) with TK-10 renal; -59.8% [100 µM] (active) in the assay with ACHN renal; -73.9% [100 µM] (active) with CAKI-1 renal. The growth with A498 renal was -89.3% [100 µM] (active); in the assay on MOLT-4 leukemia, -34% [100 µM] (active).
`COC(=O)[C@@H](Cc1c[nH]c2ccccc12)NC(=O)/C=C/c1ccccc1`: the growth was 16.6% with SK-MEL-2 melanoma; 50.7% with SN12C renal; 36.8% with UO-31 renal; 54.1% in the assay with TK-10 renal; 39.2% in the assay with ACHN renal; 31.7% in the assay with CAKI-1 renal. Besides, the growth was -9.95% (active) in the assay with A498 renal and 24.1% in the assay on MOLT-4 leukemia.
Consider `N/C(=N\O)c1ncc(-c2ccc(C(F)(F)F)cc2)c(NC2CCCCCC2)n1`, for which the growth was -90.6% [100 µM] (active) in the assay on SK-MEL-2 melanoma; -91.3% [100 µM] (active) in the assay on SN12C renal; -92.1% [100 µM] (active) in the assay with UO-31 renal; -69.5% [100 µM] (active) in the assay with TK-10 renal; -64.3% [100 µM] (active) in the assay with ACHN renal; -76.4% [100 µM] (active) in the assay on CAKI-1 renal. Also, the figures for the growth with A498 renal and in the assay on MOLT-4 leukemia were -90.1% [100 µM] (active) and -61.3% [100 µM] (active), respectively.
Turning to `O=[N+]([O-])c1ccc(Sc2nc(Cl)nc(NC3CCCC3)n2)cc1`, the growth is -91.7% [100 µM] (active) in the assay with SK-MEL-2 melanoma; -88.9% [100 µM] (active) in the assay with SN12C renal; -83.7% [100 µM] (active) with UO-31 renal; -96.7% [100 µM] (active) with TK-10 renal; -100% [100 µM] (active) in the assay with ACHN renal; -91.4% [100 µM] (active) in the assay with CAKI-1 renal. Further, the figures for the growth with A498 renal and with MOLT-4 leukemia were -94.2% [100 µM] (active) and -30.1% [100 µM] (active), respectively.
As for `COc1cc(OC)cc(-c2ccc(-c3ccc(C(=N)N)s3)s2)c1`, the growth with SK-MEL-2 melanoma is -85.4% (active); with SN12C renal, -69.5% (active); in the assay with UO-31 renal, -85.8% (active); in the assay on TK-10 renal it was -88.7% (active); in the assay on ACHN renal it was -76% (active); in the assay with CAKI-1 renal it was -86.4% (active). Also, the growth in the assay on A498 renal was -80.9% (active); in the assay on MOLT-4 leukemia, -71.2% (active).
Turning to `Cc1cccc2nc3ccccc3c(Nc3ccc(NS(C)(=O)=O)cc3)c12`, the growth with SK-MEL-2 melanoma is 112%; in the assay with SN12C renal, 38.9%; with UO-31 renal, 21.6%; with TK-10 renal it was 78.6%; in the assay on ACHN renal, -27.1% (active); in the assay on CAKI-1 renal, 23.4%. The values for the growth in the assay on A498 renal and in the assay on MOLT-4 leukemia were 45.3% and -0.487% (active), respectively.
Regarding `COC(=O)[C@H](Cc1cn(C)cn1)NC(=O)[C@H](CC(C)C)NC(=O)Nc1cc(C(F)(F)F)cc(C(F)(F)F)c1`, the growth was -95.4% [100 µM] (active) in the assay on SK-MEL-2 melanoma; -92.8% [100 µM] (active) in the assay with SN12C renal; -96.7% [100 µM] (active) with UO-31 renal; -98.5% [100 µM] (active) with TK-10 renal; -100% [100 µM] (active) with ACHN renal; -99.2% [100 µM] (active) in the assay with CAKI-1 renal. The growth in the assay with A498 renal is -93.8% [100 µM] (active); in the assay on MOLT-4 leukemia, -57.2% [100 µM] (active).
Consider `Cc1cc2nc(CN)[nH]c2cc1C`, for which the growth was 110% with SK-MEL-2 melanoma; 111% in the assay with SN12C renal; 101% in the assay with UO-31 renal; 104% with TK-10 renal; 112% in the assay with ACHN renal; 98.7% in the assay with A498 renal. For the same molecule, in the assay on MOLT-4 leukemia, the growth is 102%.
As for `CSc1nc(N)c2[nH]c(-c3cc4ccccc4[nH]c3=O)nc2n1`, the growth is 74.2% in the assay with SK-MEL-2 melanoma; 85.1% in the assay with SN12C renal; 57.3% with UO-31 renal; 106% in the assay with TK-10 renal; 61.1% in the assay on ACHN renal; 92.4% in the assay with A498 renal. The growth is 91.6% with CCRF-CEM leukemia and 79.8% in the assay on MOLT-4 leukemia.
